# Most compounds without a hit are left out; they make up all but 1.8% or so of the library.
# LYPLA2 counter: blocks human lysophospholipase 2, a PME1 counter-screen. inhibition, % at 5.9 µM. recombinant LYPLA2, FP-Rh probe fluorescence polarization. O95372. 0.38% of 320,000 active. AID 2177;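 active = inhibition above the screen-wide mean plus 3 SD, limit set per campaign, cut at about 26% in these data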;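 also: 0% = LYPLA2 with DMSO and 100% = wells lacking LYPLA2 enzyme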
# LYPLA1 counter: counter-screen for PME1 inhibitors: inhibitors of human LYPLA1; 0.16% of 320,000 active; AID 2174; recombinant LYPLA1, FP-Rh probe fluorescence polarization; O75608; inhibition, % at 5.9 µM;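 active = inhibition above the mean of all tested compounds plus 3 SD, set per campaign, cut at about 14% in these data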;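 also: inhibitors block serine hydrolase probe labeling of LYPLA1 so polarization falls; 0% = enzyme with DMSO and 100% = wells lacking LYPLA1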
# GSTO1 counter: counter-screen for RBBP9 inhibitors: inhibitors of human GSTO1; P78417; recombinant GSTO1, activity-based probe fluorescence polarization; inhibition, % at 5.96 µM; 1.1% of 300,000 active;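 active = inhibition above the campaign mean inhibition plus 3 SD, cut at about 35% in these data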;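 also: 0% = GSTO1-1 with DMSO and 100% = wells lacking GSTO1-1 enzyme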
# Target sequence (P78417 whole entry, looked up): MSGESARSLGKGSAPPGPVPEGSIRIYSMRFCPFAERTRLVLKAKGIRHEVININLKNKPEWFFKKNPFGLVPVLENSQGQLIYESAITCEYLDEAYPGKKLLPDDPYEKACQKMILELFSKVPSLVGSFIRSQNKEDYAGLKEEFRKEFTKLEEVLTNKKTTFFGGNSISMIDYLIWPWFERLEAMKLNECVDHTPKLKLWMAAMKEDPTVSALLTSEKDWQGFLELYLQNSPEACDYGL
# PME-1 inh: blocks human protein phosphatase methylesterase 1. Q9Y570. recombinant PME-1, FP-Rh probe fluorescence polarization. inhibition, % at 5.9 µM. 0.53% of 320,000 active. AID 2130;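 active = inhibition above the campaign mean of all compounds plus 3 SD, cut at about 26% in these data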;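 also: competitive labeling of PME-1 active site by serine hydrolase directed probe; 0% = PME-1 with DMSO and 100% = wells lacking PME-1 enzyme; inhibitors block probe labeling so polarization falls and inhibition rises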
# Target sequence (Q9Y570 whole entry, looked up): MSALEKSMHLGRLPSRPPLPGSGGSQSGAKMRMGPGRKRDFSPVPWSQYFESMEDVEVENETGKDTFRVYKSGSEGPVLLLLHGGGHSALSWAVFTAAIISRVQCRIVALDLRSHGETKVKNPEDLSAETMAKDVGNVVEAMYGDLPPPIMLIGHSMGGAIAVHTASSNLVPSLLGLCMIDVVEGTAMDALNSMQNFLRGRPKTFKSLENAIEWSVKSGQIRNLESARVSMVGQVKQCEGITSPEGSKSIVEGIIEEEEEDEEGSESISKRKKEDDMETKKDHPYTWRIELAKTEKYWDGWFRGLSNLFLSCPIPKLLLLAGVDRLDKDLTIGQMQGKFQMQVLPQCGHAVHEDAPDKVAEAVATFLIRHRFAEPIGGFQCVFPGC
# PAD4 FP inh: blocks human protein arginine deiminase 4. Q9UM07. recombinant PAD4, RCA probe fluorescence polarization. inhibition, % at 6.36 µM. 0.41% of 330,000 active;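 active = percent inhibition above a cutoff equal to the mean of all tested compounds plus 3 SD, cut at about 15% in these data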;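 also: 0% = PAD4 with RCA probe and DMSO and 100% = probe without PAD4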
# Fam108B counter: counter-screen for RBBP9 inhibitors: inhibitors of mouse Fam108B. AID 1947. recombinant Fam108B, FP-Rh probe fluorescence polarization. inhibition, % at 9.51 µM. 0.33% of 300,000 active;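 active = inhibition above the screen mean inhibition plus 3 SD, computed separately per campaign, cut at about 18% in these data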;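 also: inhibitors lower polarization as less probe binds the enzyme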
# GSTO1 inh conf: GSTO1 (human) inhibition, confirmation. shares compounds with GSTO1 counter. 54% of 2,400 active. inhibition, % at 5.96 µM. recombinant GSTO1, probe fluorescence polarization;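 active = inhibition above the primary screen's cutoff, its mean inhibition plus 3 SD, cut at about 35% in these data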;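 also: loss of polarization as inhibitors block binding of rhodamine sulfonate ester activity probe; 0% = GSTO1 with DMSO and 100% = wells lacking GSTO1 enzyme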
# GSTO1 recomb ABPP: inhibitors of recombinant human GSTO1; inhibition, % at 1 µM; AID 463110; shares compounds with GSTO1 counter; 30% of 130 active; gel ABPP SE-Rh probe fluorescence;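 active = inhibition of the enzyme GSTO1 above about 75%, limit read from the data; inactive = inhibition below that limit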
# Active calls of the source: *; x = no result shown.
SMILES,LYPLA2 counter,LYPLA1 counter,GSTO1 counter,PME-1 inh,PAD4 FP inh,Fam108B counter,GSTO1 inh conf,others
CC(=O)NCCc1cnc[nH]1,3,1,47*,2,1,0,3,
CCOC(=O)c1c(NC(=O)COC(=O)c2ccc([N+](=O)[O-])cc2)sc(C(=O)N(C)C)c1C,5,7,-2,-5,2,0,x,
CCCCN(C(=O)COC(=O)c1ccccc1)c1c(N)n(CCC)c(=O)[nH]c1=O,x,x,x,x,-1,x,x,
COc1ccc(OC)c(/C=C/c2ccc3cccc(O)c3n2)c1,-4,-1,16,8,-8,4,x,
Clc1ncccc1-c1nnn(-c2ccccc2)n1,4,-1,58*,-2,-3,2,4,
O=C(CN1CCCCC1)Nc1cccc(Oc2ccccc2)c1,1,-4,3,3,-2,-5,x,
N#C/C(=C\c1c(N2CCC(C(N)=O)CC2)nc2ccccn2c1=O)C(=O)NCc1ccco1,5,1,45*,-8,1,-2,8,
Cc1ccc(NC(=O)CC(=O)Nc2ccc(C)c(C)c2)cc1C,-10,-8,-2,-11,-1,-9,x,
Cc1cc(C(=O)NNC(=S)NC(=O)/C=C/c2ccccc2Cl)n[nH]1,5,-1,58*,9,0,-2,10,
O=C(CCl)N1N=C(c2ccco2)CC1c1cccs1 (centres undefined),7,-1,85*,4,0,-4,99*,
Cc1ccccc1N(Cc1cc(=O)[nH]c2ccccc12)C(=O)C(C)C,0,2,2,-8,6,2,x,
O=C(O)CC1S/C(=N/N=C/c2ccc(-c3ccc(Cl)cc3[N+](=O)[O-])o2)NC1=O (centres undefined),-1,0,50*,0,-11,4,15,
CN(C)CCCOC(=O)COc1ccc(Br)cc1,-2,2,-5,-6,-3,-4,x,
N#CC(c1nc2ccccc2nc1N1CCCC1)S(=O)(=O)c1ccccc1 (centres undefined),0,-2,53*,16,-8,7,56*,
Cc1ccc(C=C2C(Cl)=C(Cl)C(Cl)=C2Cl)cc1,5,0,45*,2,2,9,15,
Cc1ccc(C(=O)Nn2cnnc2)cc1,-4,2,4,-1,-1,1,x,
Cc1cc(/C=C2\SC(=S)NC2=O)c(C)n1-c1cccc(O)c1,-5,-12,53*,-17,-29,4,51*,
O=C1COc2ccc(S(=O)(=O)Nc3cccc(Cl)c3)cc2N1,2,-4,23,-3,-4,1,x,
COc1ccc(OC)c(NC(=O)NC2(C(F)(F)F)Oc3ccccc3O2)c1,0,-5,56*,4,-3,1,7,
CCCC1NC(=S)N(C2CCCCC2)C1=O (centres undefined),5,3,40*,-4,-1,-1,3,
CC(=O)c1cccc(N(C(=O)Cn2nnc3ccccc32)C(C(=O)NC2CCCCC2)c2cn(C)nc2C)c1 (centres undefined),1,1,2,-3,-2,-2,x,
CCOc1ccc(NC(=O)C2C(C(=O)O)C3(Cl)C(Cl)=C(Cl)C2(Cl)C3(Cl)Cl)cc1 (centres undefined),2,2,44*,-1,2,4,30,
COc1cc2c(ccc3cc(OC)c(OC)c(O)c32)cc1O,9,1,55*,2,-2,5,45*,
CC(=O)c1sc(N/N=C\c2cccc(Br)c2)nc1C,4,7,2,23,-2,4,x,
CCOc1ccc(NC(=O)C(c2ccccn2)N(C(=O)CCl)c2ccc(OCC)cc2)cc1 (centres undefined),0,-1,43*,6,-8,3,10,
SMILES,LYPLA2 counter,LYPLA1 counter,GSTO1 counter,PME-1 inh,PAD4 FP inh,Fam108B counter,GSTO1 inh conf,others
CCC(SC1=NCCS1)C(=O)Nc1nnc(-c2ccccc2OC)s1 (centres undefined),-7,-6,59*,-10,11,-3,61*,
COc1ccc(CCn2c(C)cc(C(=O)CSc3nnc(N)s3)c2C)cc1,-5,-1,-3,-7,-4,1,x,
Cc1ccc2nc(SCC(=O)Nc3nonc3C)[nH]c2c1,5,0,-2,-6,0,-1,x,
CS(=O)(=O)Cc1ccc(C(=O)Nc2cccc(-c3nc4ccccc4[nH]3)c2)cc1,-27,-17,-29,-37,-3,-17,x,
O=[N+]([O-])c1ccc(Cl)c2c1C1C=CCC1C(c1ccccn1)N2 (centres undefined),2,-4,39*,5,9,7,8,
CCOc1ccc(OCCCCn2cnc3ccccc3c2=O)cc1,3,2,-7,-1,-2,-6,x,
O=C(N=C1SC2CS(=O)(=O)CC2N1Cc1ccccc1Cl)C1CCCO1 (centres undefined),8,5,-3,0,0,4,x,
O=P(O)(Cc1ccccc1)Cc1ccccc1,-2,-1,47*,-8,1,8,3,
C[C@@H]1CN([C@@H](C)CO)C(=O)c2cccc(NC(=O)Nc3ccccc3)c2O[C@H]1CN(C)C(=O)Nc1cccc2ccccc12,x,x,x,x,2,x,x,
CN(C)S(=O)(=O)c1cc(NC(=O)COC(=O)Cc2cccc3ccccc23)ccc1Cl,-58,-26,-6,15,3,-41,x,
Cc1occc1-c1nnc(SCCCC(=O)c2ccc(F)cc2)n1C,2,0,11,-3,2,4,x,
COc1cccc(-n2nnc3c(=O)n(CC(=O)N4CCC(Cc5ccccc5)CC4)cnc32)c1,6,1,39*,0,-1,-1,29,
O=C(CCl)Nc1cccc(S(=O)(=O)NC2=NCCC2)c1,0,0,99*,-7,-2,2,99*,
COc1ccc(C(C(=O)NC2CCCCC2)N(C(=O)CCl)c2cccc(Cl)c2)cc1 (centres undefined),2,4,81*,1,4,-5,90*,GSTO1 recomb ABPP=83*
C=CCNC(=S)NNC(=O)c1cc(O)ccc1O,4,1,62*,3,-3,1,7,
CN1CC=C2C(C#N)=C(N)C(C#N)(C#N)[C@H](c3cccs3)[C@H]2C1,3,3,11,6,8,-2,x,

# Assay outcomes (PubChem BioAssay)
